This is a sample that favours compounds with a hit; in the whole collection about 2.4% have one here.
D2 antag: antagonists of human D2 dopamine receptor; inhibition, % at 10 µM; P14416; HEK293 TREx D2 cells, calcium flux, dopamine EC80; 340,000 tested, 2% active; in the data active = inhibition above about 30%; inactive = below that, where a call was filed; also: 0% is about no effect
Target sequence (P14416 whole entry, looked up): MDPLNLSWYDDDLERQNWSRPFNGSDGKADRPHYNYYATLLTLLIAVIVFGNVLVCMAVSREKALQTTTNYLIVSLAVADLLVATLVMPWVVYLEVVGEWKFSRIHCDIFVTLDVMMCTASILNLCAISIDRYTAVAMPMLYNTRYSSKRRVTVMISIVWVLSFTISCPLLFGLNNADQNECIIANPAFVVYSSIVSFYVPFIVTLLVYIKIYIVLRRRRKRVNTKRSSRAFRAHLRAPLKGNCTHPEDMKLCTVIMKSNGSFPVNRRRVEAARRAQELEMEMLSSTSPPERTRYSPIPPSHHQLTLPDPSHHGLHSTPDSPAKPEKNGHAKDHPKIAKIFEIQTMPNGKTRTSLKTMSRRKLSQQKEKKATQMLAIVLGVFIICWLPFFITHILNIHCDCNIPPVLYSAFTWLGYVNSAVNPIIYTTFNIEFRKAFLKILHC
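Compounds are added to dye-loaded, induced HEK293 T-REx cells coupled to calcium release via D2; after a 3 min kinetic read an EC80 dopamine stimulus is given and fluorescence is recorded for 3 more min.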
D2 PAM-1: D2 dopamine receptor (human) potentiation; HEK293 T-REx D2, calcium flux, EC20 dopamine potentiation; P14416; potentiation, % at 10 µM; 340,000 tested, 0.34% active; AID 485347;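 active = potentiation over 3 SD above the plate norm, cut at about 30% in these data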; also: 0% is about no effect
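Potentiation of an EC20 dopamine calcium response is measured in a force-coupled, tetracycline-inducible Hek293 Trex D2 line. Compound-only kinetic reads over 180 s flag agonists before dopamine addition.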
D2 ag-1: agonists of human D2 dopamine receptor (beta-arrestin); activation, % (test concentration not listed); P14416; 360,000 tested, 0.084% active; DiscoveRx PathHunter D2 beta-arrestin, luminescence, 90 min; 100% = 57 uM dopamine signal; in the data active = activation above about 40%; inconclusive = between about 15% and that limit
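DiscoveRx PathHunter D2 beta-arrestin cells (2,100/well) attached overnight, then compound-stimulated 90 min at 37 C in HBSS/10 mM HEPES/0.1% Tween-20 buffer; beta-galactosidase complementation read by luminescence after 1 h at ambient temperature. Dopamine 57 uM final (EC100) as control.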
D2 ag-2: D2 dopamine receptor (human) agonism; P14416; HEK293 T-REx D2 cells, calcium flux agonist mode; activation, % at 2 µM; 340,000 tested, 0.53% active; AID 485358;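 active = activation over 3 SD above normal in the single-dose calcium agonist read, cut at about 30% in these data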; also: 0% is about no effect
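Calcium-flux readout, 1 cycle/sec over 180 s following compound pin transfer, in inducible HEK293 Trex D2 cells (force-coupled); dopamine controls included. Positive calcium responses during this window marked compounds as potential agonists.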
D2 PAM-2: human D2 receptor positive allosteric modulation; P14416; DiscoveRx D2 beta-arrestin cells, luminescence, 90 min; 100% = 57 uM dopamine signal; potentiation, % (concentration not given with the values); 360,000 tested, 0.23% active; in the data active = potentiation above about 50%; inconclusive = mostly about 30% to 49%
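PathHunter beta-arrestin assay in DiscoveRx D2 cells. Compounds were added with an EC20 of dopamine (50 nM final) for 90 min at 37 deg C. Luminescence was read 1 h after detection reagent, with 57 uM dopamine as the EC100 control.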
* marks the source's active call; other numbers are inactive results; u = inconclusive; x = no result given.

SMILES	D2 antag	D2 PAM-1	D2 ag-1	D2 ag-2	D2 PAM-2
Cc1ccc2c(=O)c(C(=O)c3ccc(F)cc3)cn(CC(=O)NCc3ccco3)c2n1	33.1*	-1.8	5.2	0.3	15.4
COc1ccc(O)c(CN2CCN(CCCc3ccccc3)C(CCO)C2)c1 (stereo unspecified)	74.8*	-19.7	-1.4	-3.3	-1.6
Cc1cc(NS(=O)(=O)c2ccc(NC(=O)COc3ccc(Cl)c(C)c3)cc2)no1	-5.8	-14.4	3.7	3.1	6.1
Cc1cc(C(=O)OCC(=O)NCc2ccccc2)c2ccccc2n1	x	x	6.9	x	-22.2
Cc1ccc(-c2cc(C(F)F)nc(NCc3cccs3)n2)cc1	11.0	3.4	-3.5	1.3	-5.0
CN(C)S(=O)(=O)c1cccc(C(=O)Nc2ccccc2)c1	47.0*	2.6	6.5	-0.3	-4.4
CCC(=O)N1CCc2cc(S(=O)(=O)CCC(=O)Nc3cc(Cl)ccc3OC)ccc21	x	-3.2	x	-0.9	x
O=C(O)c1cc2c(cc1NC(=O)C1CCCC1)OCCO2	33.5*	-14.8	-6.3	0.5	-7.9
Cc1ccc(C(=O)N/C(N)=N/c2nc3ccccc3o2)cc1	53.0*	8.3	-1.8	0.3	0.5
CC(=O)Nc1ccc(Oc2sc(C(=O)c3ccccc3)c(N)c2C#N)cc1	31.5*	-5.0	-3.0	0.2	-9.7
COc1ccc(C(C)=O)cc1CC(=O)Nc1ccccc1-c1ccccc1	-3.8	31.2*	-5.8	-1.1	3.8
Cc1cccc(N=C(N2CCOCC2)P(=O)(N2CCOCC2)N2CCOCC2)c1	10.6	64.9*	-2.0	0.3	-11.4
Cc1ccc(C)c(N2CCN(C(=O)CCc3nnc4n(CC(C)C)c(=O)c5ccccc5n34)CC2)c1	x	5.8	x	1.2	x
COc1cccc(/C=N/NC(=O)CCc2c(C)n[nH]c2C)c1	-14.0	8.6	0.6	0.0	-8.9
OC(CNCc1ccccc1)c1ccccc1 (stereo unspecified)	5.8	-12.3	-3.8	0.5	-6.1
N#CC1=C(N)Oc2cc(O)c(Cl)cc2C1c1ccccc1F (stereo unspecified)	-29.4	-4.0	7.9	44.1*	19.3
COc1ccc(Cn2c(C(=O)O)c(CNCc3ccccc3F)c3ccc(OC)cc32)cc1	x	-7.5	x	x	x
CSc1ccc(OC2CCN(Cc3ccccc3)CC2)cc1	30.6*	-15.9	-4.4	0.5	-30.7
COc1ccc(C(O)c2nc(-c3cccc(CO)c3)cs2)cc1 (stereo unspecified)	x	x	-3.7	x	-8.4
COc1cccc(C(=O)NC2CC3CCCC(C2)N3Cc2ccc(C)cc2)c1 (stereo unspecified)	77.3*	-17.7	-2.3	-0.8	-82.1
CC1CCCN(CC(O)COC(c2ccccc2)c2ccccc2)C1 (stereo unspecified)	50.2*	-9.7	-1.0	1.0	-9.9
CCCCCC(C)NC(=O)c1ccoc1C (stereo unspecified)	40.3*	-13.7	-2.7	0.0	-1.7
O=C(CCCSc1nnc(Nc2ccccc2F)s1)N1CCOCC1	39.3*	-4.0	0.7	1.0	-36.1
Cc1nc(CS(=O)(=O)c2ccc(Cl)cc2)sc1C(=O)O	7.7	-3.2	-3.3	-0.2	-3.4
CC1(Oc2cccc(F)c2)CCN(Cc2ccc(-c3ccccc3)o2)C1 (stereo unspecified)	x	x	2.3	x	-15.4
SMILES	D2 antag	D2 PAM-1	D2 ag-1	D2 ag-2	D2 PAM-2
CCOC(=O)C1CCN(C(=O)CN(c2ccc(Cl)c(C(F)(F)F)c2)S(C)(=O)=O)CC1	-3.5	15.3	-3.1	0.1	-15.5
Cc1noc(C)c1CSc1nc2ccccc2n1CCc1ccccc1	-13.0	35.5*	-1.6	-1.0	-9.5
O=C1Cc2ccccc2Sc2cc(OCCCN3CCCCC3)ccc21	-6.4	-30.9	-6.7	1.7	-33.8
O=C(OCc1nnc(-c2ccc([N+](=O)[O-])cc2)o1)C1CCN(C(=O)c2ccc(Cl)cc2)CC1	-2.7	1.3	5.7	0.1	12.5
CC1CCCCN1C(=O)C12CCC(C)(/C(=N/O)C1)C2(C)C (stereo unspecified)	34.6*	-0.1	-1.9	0.6	0.2
Cc1ccc(C(CC(=O)O)NC(=O)CN2C(=O)c3ccccc3C2=O)cc1 (stereo unspecified)	42.8*	-0.2	-6.5	1.5	-7.6
COc1ccc(Cc2noc(CN(C)CCN3CCc4ccccc4C3)n2)cc1OC	-32.0	-23.0	-1.8	1.8	-22.2
